We go through 42 compounds from PubChem BioAssay AID1210 (NMMLSC, 2008).

Activity calls are given as the source filed them.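 Rule for the calls: active = blocks over 70% of labeled estradiol binding at 10 µM, or over a set limit at 100 nM; inactive = the rest.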

The target in the assay is Estrogen receptor beta (Homo sapiens) (UniProt Q92731). Nature of the assay: ERbeta ligand binders by competition, primary screen, cell-based, Cos7 ERbeta-GFP, flow cytometry (AID 1210).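 Note: 0% = DMSO vehicle wells and 100% = complete loss of labeled estradiol signal.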 To be noted: fluorescent estrogen binding, stronger effect = higher value.
Sequence of Estrogen receptor beta (Homo sapiens) (Q92731 whole entry, looked up): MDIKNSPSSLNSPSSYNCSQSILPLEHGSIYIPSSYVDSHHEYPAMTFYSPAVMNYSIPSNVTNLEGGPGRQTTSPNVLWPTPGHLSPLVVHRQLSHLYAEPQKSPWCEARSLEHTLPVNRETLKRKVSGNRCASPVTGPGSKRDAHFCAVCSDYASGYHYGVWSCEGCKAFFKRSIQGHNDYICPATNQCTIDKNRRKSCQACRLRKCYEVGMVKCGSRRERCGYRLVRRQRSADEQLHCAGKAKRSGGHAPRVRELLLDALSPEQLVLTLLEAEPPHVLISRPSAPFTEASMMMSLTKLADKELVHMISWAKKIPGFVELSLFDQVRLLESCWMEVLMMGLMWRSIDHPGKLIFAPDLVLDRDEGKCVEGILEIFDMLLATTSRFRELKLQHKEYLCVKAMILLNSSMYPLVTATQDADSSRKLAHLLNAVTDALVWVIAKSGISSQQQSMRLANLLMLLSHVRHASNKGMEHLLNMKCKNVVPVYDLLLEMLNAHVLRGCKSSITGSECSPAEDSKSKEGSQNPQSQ
The mark [1] stands for this setting: ligand binding inhibition, at 0.1 µM.

Usually inhibition stands for the percentage by which the read-out fell short of the control. `CC(=O)Nc1ccc(OC(=O)CC2SC(=O)NC2=O)cc1` (centres undefined): the inhibition is 59% (active) (at 10 µM) and 66% under setting [1].

On to `Oc1ccc(-c2cn3c(n2)SCC3)cc1O`, for which the inhibition was 33% (inactive) (at 10 µM) and 22% under setting [1].

For the compound `O=C(Cc1cccs1)Nc1nncs1`, the inhibition reads like this: (at 10 µM) 26% (inactive); under setting [1], 16%.

For the compound `CN(C)c1ccc(N=Cc2ccco2)cc1`, the inhibition reads like this: (at 10 µM) 47% (inactive); under setting [1], 14%.

Regarding `O=[N+]([O-])c1cc(/C=N/N2CCN(C3c4ccccc4-c4ccccc43)CC2)ccc1Cl`, the inhibition is 21% (inactive) (at 10 µM) and 2% under setting [1].

For `O=C(CCCn1c(=S)[nH]c2ccccc2c1=O)N1CCN(c2cccc(Cl)c2)CC1`, the inhibition by setting is: (at 10 µM) 73% (active); under setting [1], 28%.

Regarding `Cc1ccc(Nc2nnc(SCC(=O)NCc3ccco3)s2)cc1`, the inhibition reads like this: (at 10 µM) 18% (inactive); under setting [1], 18%.

`ON=C1/C(=N\O)CC2(C/C1=N/O)OCCO2`: the inhibition was 28% (inactive) (at 10 µM) and 31% under setting [1].

Regarding `CCC1(C)NC(=O)N(CC(=O)Nc2sc3c(c2C(N)=O)CCC3)C1=O` (centres undefined), the inhibition was 58% (inactive) (at 10 µM) and 39% under setting [1].

For the compound `Cc1cc2oc(=O)cc(COC(=O)c3n[nH]c4ccccc34)c2cc1C`, the inhibition by setting is: (at 10 µM) 68% (inactive); under setting [1], 18%.

For the compound `Cc1oc(-c2ccc(Cl)cc2)cc1-c1nn2c(-c3ccoc3C)nnc2s1`, the inhibition runs as follows: (at 10 µM) 57% (inactive); under setting [1], 29%.

As to `Cc1ccc2c(Cl)cc(Cl)c(OCC(=O)NCc3ccco3)c2n1`, the inhibition was 29% (inactive) (at 10 µM) and 38% under setting [1].

For `Cc1nn(-c2ccccc2)c(C)c1NC(=O)Cc1cccs1`, the inhibition is 67% (inactive) (at 10 µM) and 25% under setting [1].

On to `CCC(=O)Nc1ccc(C(=O)Cn2nc(C(=O)O)c3ccccc3c2=O)cc1`, for which the inhibition is 64% (inactive) (at 10 µM) and 1% under setting [1].

As for `C[C@]12CC[C@@H]3c4ccc(O)cc4[C@@H](O)C[C@H]3[C@@H]1CC[C@@H]2O`, the inhibition (at 10 µM) was 74% (active) and the inhibition under setting [1] was 56%.

On to `Cc1ccc2nc(/C(C#N)=C\c3ccc(N4CCCCC4)c([N+](=O)[O-])c3)[nH]c2c1`, for which the inhibition by setting is: (at 10 µM) 15% (inactive); under setting [1], 6%.

For the compound `O=c1nc2s/c(=C\c3ccco3)c(=O)n2nc1Cc1ccc(F)cc1`, the inhibition is 16% (inactive) (at 10 µM) and 35% under setting [1].

Turning to `Oc1ccc(-c2cn3c(n2)SCC3)cc1`, the inhibition reads like this: (at 10 µM) 64% (inactive); under setting [1], 10%.

Regarding `Nc1ccc(-c2nc3c(Cl)c(N)ccc3[nH]2)cc1`, the inhibition reads like this: (at 10 µM) 66% (inactive); under setting [1], 32%.

For `CCCNCC1COc2ccccc2O1` (centres undefined), the inhibition is, setting by setting: (at 10 µM) 51% (inactive); under setting [1], 41%.

`CN(C(=S)Nc1cccnc1)c1ccc(O)cc1`: the inhibition reads like this: (at 10 µM) 14% (inactive); under setting [1], 54%.

As to `Cc1ccc(C(=O)NCC(=O)OCC(=O)c2c(N)n(C)c(=O)n(C)c2=O)s1`, the inhibition (at 10 µM) is 5% (inactive) and the inhibition under setting [1] came out at 25%.

As for `COc1ccccc1-c1nnc2n1N=C(c1ccc(O)c(O)c1)CS2`, the inhibition is, setting by setting: (at 10 µM) 69% (inactive); under setting [1], 21%.

In the case of `COc1ccc(-c2nnc(SCC(=O)/C(C#N)=C(\C)N)o2)cc1`, the inhibition was 36% (inactive) (at 10 µM) and 13% under setting [1].

On to `C1=C(N2CCOCC2)/C(=C/c2nc3ccccc3[nH]2)CC1`, for which the inhibition (at 10 µM) is 26% (inactive) and the inhibition under setting [1] worked out at 20%.

Turning to `O=C(Cn1c(=O)n(Cc2ccco2)c(=O)c2c3c(sc21)CCCCC3)Nc1ccccc1`, the inhibition was 37% (inactive) (at 10 µM) and 39% under setting [1].

As to `Cc1ccnc(NS(=O)(=O)c2ccc(NC(=O)c3cc(-c4ccc(Br)cc4)nc4ccccc34)cc2)n1`, the inhibition was 0% (inactive) (at 10 µM) and 51% under setting [1].

For `Cc1ccc(C2=Nc3ccccc3N=C(c3ccco3)C2)c(O)c1`, the inhibition reads like this: (at 10 µM) 2% (inactive); under setting [1], 29%.

For the compound `CN(C)C(=O)c1ccc2c(c1)C1C3CCC(C3)C1C(c1ccccc1)N2` (centres undefined), the inhibition is, setting by setting: (at 10 µM) 0% (inactive); under setting [1], 51%.

Consider `O=C(c1cccc(F)c1)N1CCN(C(=O)c2cc3ncc(Br)cn3n2)CC1`, for which the inhibition was 26% (inactive) (at 10 µM) and 38% under setting [1].

For the compound `Cc1ccc(-n2c(=O)c(C#N)cc3c(=O)n4cccc(C)c4nc32)cc1`, the inhibition (at 10 µM) is 72% (active) and the inhibition under setting [1] is 29%.

Consider `Cc1cc(C)n2nc(SCc3cc(=O)oc4cc(O)ccc34)nc2n1`, for which the inhibition (at 10 µM) is 19% (inactive) and the inhibition under setting [1] was 19%.

On to `COc1ccc2c(c1)c1nc3ccccc3nc1n2CCCN1C(=O)c2ccccc2C1=O`, for which the inhibition is 49% (inactive) (at 10 µM) and 18% under setting [1].

In the case of `CC(C)C1Nc2c(O)cc(Cl)c([N+](=O)[O-])c2C2C=CCC21` (centres undefined), the inhibition (at 10 µM) is 28% (inactive) and the inhibition under setting [1] turned out to be 5%.

With `Cc1ccc(NC(=O)CSc2nnnn2-c2ccc3c(c2)OCO3)cc1C`, the inhibition is, setting by setting: (at 10 µM) 32% (inactive); under setting [1], 34%.

`COc1cc(OC)cc(C(=O)NC2CCN(C(=O)N3c4ccccc4Sc4ccccc43)CC2)c1`: the inhibition (at 10 µM) is 21% (inactive) and the inhibition under setting [1] worked out at 16%.

For `O=C1c2ccccc2NC(c2ccc(O)cc2)N1/N=C/c1ccc(O)cc1` (centres undefined), the inhibition is, setting by setting: (at 10 µM) 71% (active); under setting [1], 1%.

Take `COc1ccc(C2Nc3ccccc3C(=O)N2Cc2ccccc2)cc1Cn1nnc2ccccc21` (centres undefined): the inhibition is, setting by setting: (at 10 µM) 38% (inactive); under setting [1], 45%.

`Cc1cc(Cl)ccc1OCC(=O)OC(C)C(=O)N(C)C` (centres undefined): the inhibition reads like this: (at 10 µM) 35% (inactive); under setting [1], 12%.

Consider `COc1ccc(NC(=O)c2ccco2)cc1N`, for which the inhibition (at 10 µM) was 69% (inactive) and the inhibition under setting [1] amounted to 17%.

`Cc1cc(-c2ccccc2)nc2cc(C(N)=O)nn12`: the inhibition (at 10 µM) was 49% (inactive) and the inhibition under setting [1] is 14%.

For `COCCCn1c(Cc2csc(Nc3cccc(Cl)c3)n2)nnc1SCC(=O)OC1CCCCC1`, the inhibition runs as follows: (at 10 µM) 11% (inactive); under setting [1], 29%.
